In the library only some 8.1% were active in any assay of this set; here they are far more common.
Sfp PPTase inh: Sfp phosphopantetheinyl transferase inhibition; Q9F4F7; Biochemical Sfp PPTase activity, qHTS; Potency, µM, inactives show largest response in the series, negative = inhibition, actives largely listed as inhibitors; 310,000 compounds, 3.5% hits; AID 1490;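 also: the enzyme is Sfp with the accession as filed and its product quenches rhodamine fluorescence; 0% = enzyme reaction without inhibitor and -100% = no enzyme wells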
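With Hepes-Na pH 7.6 buffer containing 10 mM MgCl2, Sfp (15 nM) modified BHQ-2-YbbR (12.5 uM) using rhodamine-CoA (5 uM). Two reads 30 minutes apart at 525/598 nm yielded each well's rate.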
Gal4-VP16 FLuc: inhibits Gal4-VP16 luciferase reporter, ROR gamma counter-screen; Drosophila S2 Gal4-VP16 UAS-luciferase, luminescence, 20 h; Potency, µM (doses to about 53.6 µM), for the others: top-dose activity, negative = inhibition, hits mostly inhibitors; 310,000 compounds, 3.5% hits; AID 2546;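 also: Gal4-VP16 expression switched on by copper sulfate through the metallothionein promoter; % is scaled to controls: 0 for no effect and ±100 for the full control effect; nearly all actives have a fitted effect of over 50% in size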
RORgamma inh: inhibitors of mouse ROR gamma transcriptional activity. Drosophila S2 Gal4-RORgamma UAS-luciferase reporter, 20 h. Potency, µM (highest dose often 53.6 µM), without a hit: at the highest dose activity change, negative = inhibition, actives largely listed as inhibitors. 310,000 compounds, 5.4% hits. AID 2551; also: % is scaled to controls: 0 for no effect and ±100 for the full control effect; nearly all actives have a fitted effect of over 60% in size
Target sequence (P51450 whole entry, looked up, the tested form may be a part): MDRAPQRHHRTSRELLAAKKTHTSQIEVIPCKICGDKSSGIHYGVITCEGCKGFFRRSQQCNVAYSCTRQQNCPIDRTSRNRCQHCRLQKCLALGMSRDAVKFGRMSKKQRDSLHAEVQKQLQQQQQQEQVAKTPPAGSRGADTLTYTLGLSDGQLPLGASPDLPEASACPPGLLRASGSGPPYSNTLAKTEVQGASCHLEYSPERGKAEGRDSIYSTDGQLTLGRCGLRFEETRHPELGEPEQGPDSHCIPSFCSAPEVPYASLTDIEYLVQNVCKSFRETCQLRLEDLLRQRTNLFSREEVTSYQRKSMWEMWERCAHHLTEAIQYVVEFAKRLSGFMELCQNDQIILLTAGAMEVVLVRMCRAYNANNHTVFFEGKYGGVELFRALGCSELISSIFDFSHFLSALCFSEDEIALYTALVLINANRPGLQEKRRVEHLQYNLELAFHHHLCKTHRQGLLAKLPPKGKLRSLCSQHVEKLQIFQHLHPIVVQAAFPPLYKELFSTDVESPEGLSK
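Drosophila S2 cells stably expressing Gal4-DBD/mouse RORγ fusion under metallothionein promoter plus UAS-luciferase; compound 1 h, then 700 uM CuSO4 induction for 20 h at ambient temperature; inhibition read as reduced luminescence.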
ClpP mod: qHTS Assay for Activators of ClpP; AID 651965, 2013; purified B. subtilis ClpP, FRET peptide cleavage, 20 min; 340,000 compounds, 1.9% hits; Potency, µM (highest dose often 57.5 µM), without a hit: top-dose activity change, negative = active; active = well fitted falling curve with a large enough effect; inconclusive = small, poorly fitted or top-dose-only effect; inactive = no such curve, though single readings can be large or run the other way; also: the source files actives as falling curves though it sought activators and does not explain the sign; nearly all actives have a fitted effect of over 65% in size
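Purified B. subtilis ClpP, 10 microg/mL final in Tris/HCl pH8 with KCl, BSA, glycerol and Tween-20, cleaved an Abz/nitrotyrosine-quenched decapeptide. Fluorescence (ex 320, em 430) was read at 0 and 20 min at room temperature. Delta was normalized to 5.8 microM ADEP and DMSO/no-enzyme controls.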
PINK1 modulator: changes PINK1 expression. PINK1 immunofluorescence, high-content cytometry, 24 h. Potency, µM (series often up to 76.6 µM), for inactives: top-dose activation (PINK1 increase), actives largely listed as activators. 410,000 compounds, 0.2% hits; active = well fitted activation curve with a large enough effect; inconclusive = small, poorly fitted or top-dose-only effect; cell line not stated here; also: % of control where 0% means no effect; nearly all actives have a fitted effect of over 65% in size
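PINK1 protein level read as immunofluorescence by microplate cytometer in a fixed, stained stable cell line after 24 h exposure to five compound concentrations, with CCCP as control.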
Epigenetic derep: regulators of epigenetic silencing causing reporter derepression in mouse cells | 280,000 compounds, 0.2% hits | murine LDR cells, GFP reporter derepression, 30 h | Potency, µM (titrated, usually from 53.9 µM), inactives show top-dose GFP activation, hits mostly activators | AID 1865; also: % of control where 0% means no effect; nearly all actives have a fitted effect of over 60% in size
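Readout is the number of GFP-expressing murine LDR cells, counted by cytometry following washing. Cells were treated with compound for 30 h at 37 C; the stably integrated CMV-GFP locus is normally silent.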
The depositor's hits bear a star; ? = inconclusive; . = not tested or not shown; [ ] = remark or other dose. Unless noted, calls follow the shape of the dose curve; as a rule, active = well fitted curve in the direction sought with a large enough effect; inconclusive = small, poorly fitted or top-dose-only effect, or another doubt; inactive = no such curve, though single readings can be large; an effect the other way counts as inactive or inconclusive. Potency is read from the fitted curve at half-maximal effect.

SMILES	Sfp PPTase inh	Gal4-VP16 FLuc	RORgamma inh	ClpP mod	PINK1 modulator	Epigenetic derep
COCCNC(=S)Nc1ccccc1[N+](=O)[O-]	-15%	6%	2%	.	1%	-4%
COc1ccc2cc(C3CC(c4ccco4)=NN3S(C)(=O)=O)c(Cl)nc2c1 (stereo not drawn)	50µM*	0%	29%	.	3%	0%
COc1cccc(C2NC(=S)NC3=C2CCc2ccccc23)c1 (stereo not drawn)	50µM*	0.28µM*	-155%	12%	8%	3%
COc1cccc(C(=O)O/N=C(\N)Cc2ccc(Cl)cc2)c1	-11%	13µM*	-38%	-3%	-3%	-1%
CCOC(=O)c1ccc(NC(=O)c2nc(S(=O)(=O)Cc3ccccc3)ncc2Cl)cc1	?	4.5µM*	7.9µM*	0%	3%	?
Cc1nc2ccccc2nc1CN1CCOc2ccc(C(C)(O)COc3ccccc3)cc2C1 (stereo not drawn)	.	.	.	.	2%	.
Cc1[nH]n(-c2ccccc2)c(=O)c1-c1cccc(Cl)c1	6%	-7%	1%	-3%	0%	-2%
CC(=O)c1cc2c(cc1NC(=O)c1c(C)nn(-c3ccc(C)cc3)c1-n1cccc1)OCO2	.	.	.	-4%	2%	-3%
Cc1cccc(CCNC(=O)c2cc3c(=O)n(C)c4ccccc4c3n2C)c1	.	.	.	52%	0%	-1%
COC(=O)c1cc2nc(-c3ccc(OC)c(OC)c3)cc(C(F)(F)F)n2n1	12%	-6%	25%	3.2µM*	-3%	13%
O=C1CC(c2ccc(O)c(O)c2)Oc2c1ccc(O)c2O (stereo not drawn)	56µM*	2%	-15%	-2%	0%	3%
COc1ccc(-n2c3c(c(=O)[nH]c2=O)C(C(F)(F)F)(C(F)(F)F)N=C(CC(C)C)N3)cc1	18%	-3%	0%	-3%	5%[38.3 µM]	-1%
S=C(Nc1ccccn1)NC1CCCCC1	?	5µM*	2µM*	.	3%	5%
CCCN(CCC)C(=O)Cn1c(=O)n(-c2cccc(OC)c2)c(=O)c2c3c(sc21)CCCC3	.	.	.	0%	2%	-1%
OCCNC(=S)NC1CCCCC1	19%	8%	8%	-5%	-2%	-1%
Cc1cccc(C(=O)O/N=C(\N)Cc2cccc3ccccc23)c1	8%	11µM*	?	0%	-2%	.
CCOC(=O)[C@@H]1[C@H]2COc3cc(OC)ccc3[C@@H]2N2C(=O)N(c3cccc(Cl)c3)C(=O)[C@]12C	13%	7%	-4%	-2%	-1%	.
CN(C)Cc1ccccc1Sc1cccc2ccccc12	-71%	14µM*	10µM*	-3%	22%	0%
Cc1ccc2c(c1)-c1c(ssc1=S)C(C)(C)N2C(=O)c1ccco1	20µM*	-2%	23%	1%	0%[38.3 µM]	-1%
O=S(=O)(c1ccc2nc(N3CCN(c4ccccc4F)CC3)ccc2c1)N1CCCCC1	-5%	-22%	-11%	?	7%	7%
COc1ccc(-n2ncc(C(=O)NCCc3ccsc3)c2C2CCN(C(=O)OC(C)(C)C)CC2)cc1	.	.	.	1%	0%	1%
Cc1cc(C)cc(N2C(=O)CS(=O)(=O)C23C(=O)N(Cc2ccccc2)c2ccccc23)c1 (stereo not drawn)	.	.	.	-1%	-3%	6%
N=c1c(S(=O)(=O)c2ccc(Cl)cc2)cc2c(=O)n3ccccc3nc2n1CCc1ccccc1	25µM*	1%	-9%	.	.	.
Cc1cc(Cl)cc(C)c1OCCCCCn1ccnc1	10%	18µM*	?	0%	9%	.
O=C(c1cc(Cl)ccc1Cl)N1CCN(c2ccccn2)CC1	-5%	6%	0%	-18%	2%	0%
COc1cc(C(=O)N2CCC(c3nc4ccccc4o3)CC2)cc(OC)c1OC	.	.	.	0%	2%	-2%
Cn1cccc1/C=C1\SC(=Nc2cccc(O)c2)NC1=O	-20%	?	3.2µM*	-1%	9%	0%
CCCC[C@@H]1CNC(=S)N1CC1CCCCC1	13%	6.3µM*	1.4µM*	0%	3%	0%
Cc1ccc(CNC(=O)CCn2cnc3ccccc3c2=O)cc1	.	.	.	-1%	1%	1%
CCOC(=O)c1c(CSc2ccc(C)cc2)n(C)c2cc(Br)c(O)c(CN(C)C)c12	56µM*	3%	-33%	2%	3%	0%

Screening data deposited in PubChem BioAssay by National Center for Advancing Translational Sciences (NCATS).
